Inconclusive results are not listed. The source made the active and inactive calls. Unless noted, calls follow the shape of the dose curve; as a rule, active = well fitted curve in the direction sought with a large enough effect; inconclusive = small, poorly fitted or top-dose-only effect, or another doubt; inactive = no such curve, though single readings can be large; an effect the other way counts as inactive or inconclusive.

A short description of test [1]: qHTS for Inhibitors of the Functional Ribonucleoprotein Complex (vRNP) of Lassa (LASV) Arenavirus: LASV Primary Screen - GLuc reporter signal (AID 1347082; calls by dose curve; tested in HEK293 reporter line; also: nearly all actives have a fitted effect of over 60% in size; also: potency is read from the fitted curve at half-maximal effect).
Test [2] in a line: qHTS for Inhibitors of the Functional Ribonucleoprotein Complex (vRNP) of Lassa (LASV) Arenavirus: Viability assay - alamar blue signal for LASV Primary Screen (AID 1347083; calls by dose curve; tested in HEK293 reporter line; also: nearly all actives have a fitted effect of over 80% in size; also: potency is read from the fitted curve at half-maximal effect).
The nature of test [3]: qHTS for Inhibitors of the Functional Ribonucleoprotein Complex (vRNP) of Lymphocytic Choriomeningitis Arenaviruses (LCMV): Viability assay - alamar blue signal for LCMV Primary Screen (AID 1347085; calls by dose curve; tested in HEK293 reporter line; also: nearly all actives have a fitted effect of over 80% in size; also: potency is read from the fitted curve at half-maximal effect).
The target in test [4] is Nucleoprotein (Lymphocytic choriomeningitis virus (strain Armstrong)) (UniProt P09992). In words: qHTS for Inhibitors of the Functional Ribonucleoprotein Complex (vRNP) of Lymphocytic Choriomeningitis Arenaviruses (LCMV): LCMV Primary Screen - GLuc reporter signal (AID 1347086; calls by dose curve; also: nearly all actives have a fitted effect of over 70% in size; also: potency is read from the fitted curve at half-maximal effect).
A short description of test [5]: qHTS of pediatric cancer cell lines to identify multiple opportunities for drug repurposing: Primary screen for TC32 cells (AID 1347089). Also: nearly all actives have a fitted effect of over 60% in size. Also: potency is read from the fitted curve at half-maximal effect. In short, it runs like this: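 A viability screen of TC32 cells was run over 48 h, with primary MIPE doses spanning 0.78 nM–46 µM and NPC doses 0.59 nM–46 µM. ATP luminescence (CellTiter-Glo) served as the read-out.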
Test [6] in a line: qHTS of pediatric cancer cell lines to identify multiple opportunities for drug repurposing: Primary screen for DAOY cells (AID 1347090). Also: nearly all actives have a fitted effect of over 55% in size. Also: potency is read from the fitted curve at half-maximal effect. The procedure, abridged:
(§1)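 Eight- or eleven-point concentration series, 48 h treatment at 37 degrees C in growth media; readout CellTiter-Glo luminescence. Potency and efficacy were taken from the concentration-response curves.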

Test [7] can be described thus: qHTS of pediatric cancer cell lines to identify multiple opportunities for drug repurposing: Primary screen for SJ-GBM2 cells (AID 1347091). Also: potency is read from the fitted curve at half-maximal effect. The procedure, abridged: as §1
Test [8] is described as follows: qHTS of pediatric cancer cell lines to identify multiple opportunities for drug repurposing: Primary screen for A673 cells (AID 1347092). Also: nearly all actives have a fitted effect of over 45% in size. Also: potency is read from the fitted curve at half-maximal effect. The procedure, abridged:
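Titration-based qHTS on A673 cells: MIPE compounds spanned 11 points (0.78 nM to 46 µM final), NPC compounds 8 points (0.59 nM to 46 µM final). Viability after 48 h was measured by ATP luminescence.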

A short description of test [9]: qHTS of pediatric cancer cell lines to identify multiple opportunities for drug repurposing: Primary screen for SK-N-MC cells (AID 1347093). Also: potency is read from the fitted curve at half-maximal effect. In short, it runs like this:
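Metabolically active cells were quantified by ATP-dependent luminescence (CellTiter-Glo, 15 min at room temperature) following 48 h treatment. Cells had been plated at 500-1,000 per well and settled for 5 h beforehand.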

Test [10] is described as follows: qHTS of pediatric cancer cell lines to identify multiple opportunities for drug repurposing: Primary screen for BT-37 cells (AID 1347094). Also: potency is read from the fitted curve at half-maximal effect. The procedure, abridged:
(§2)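 Cells seeded at 500-1,000 cells/well in growth media, rested 5 hours at 37 degrees C, 5% CO2, then dosed; MIPE compounds at 11-point (from 0.78 nM) and NPC at 8-point (from 0.59 nM) final concentrations. Viability by CellTiter-Glo luminescence after 48 hours.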

Test [11] is described as follows: qHTS of pediatric cancer cell lines to identify multiple opportunities for drug repurposing: Primary screen for NB-EBc1 cells (AID 1347095). Also: potency is read from the fitted curve at half-maximal effect. The procedure, abridged: as §2
Test [12] is described as follows: qHTS of pediatric cancer cell lines to identify multiple opportunities for drug repurposing: Primary screen for Saos-2 cells (AID 1347097). Also: nearly all actives have a fitted effect of over 40% in size. The procedure, abridged: as §2
Test [13] is described as follows: qHTS of pediatric cancer cell lines to identify multiple opportunities for drug repurposing: Primary screen for SK-N-SH cells (AID 1347098). Also: nearly all actives have a fitted effect of over 65% in size. Also: potency is read from the fitted curve at half-maximal effect. The procedure, abridged:
(§3)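 Cells (500-1,000/well) rested 5 h, then received compounds for 48 h; metabolically active cells were measured by CellTiter-Glo luminescence. Final concentrations spanned up to 46 µM (MIPE, 11-point) or 0.59 nM-46 µM (NPC, 8-point) in primary screens, 11-point in follow-ups.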

Test [14] in a line: qHTS of pediatric cancer cell lines to identify multiple opportunities for drug repurposing: Primary screen for NB1643 cells (AID 1347099). Also: nearly all actives have a fitted effect of over 50% in size. Also: potency is read from the fitted curve at half-maximal effect. The procedure, abridged: as §2
Test [15] can be described thus: qHTS of pediatric cancer cell lines to identify multiple opportunities for drug repurposing: Primary screen for LAN-5 cells (AID 1347100). The procedure, abridged:
(§4)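 Cells (500-1,000/well) in growth media were settled 5 h at 37 degrees C, then given compounds for 48 h. Viability was read as CellTiter-Glo luminescence. Primary runs used MIPE at 11 points (0.78 nM-46 µM) and NPC at 8 points (0.59 nM-46 µM); follow-ups used 11 points.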

The nature of test [16]: qHTS of pediatric cancer cell lines to identify multiple opportunities for drug repurposing: Primary screen for BT-12 cells (AID 1347101). Also: nearly all actives have a fitted effect of over 25% in size. Also: potency is read from the fitted curve at half-maximal effect. The procedure, abridged:
as §3

A short description of test [17]: qHTS of pediatric cancer cell lines to identify multiple opportunities for drug repurposing: Primary screen for Rh18 cells (AID 1347102). Also: nearly all actives have a fitted effect of over 65% in size. Also: potency is read from the fitted curve at half-maximal effect. The procedure, abridged:
as §4

Test [18] in a line: qHTS of pediatric cancer cell lines to identify multiple opportunities for drug repurposing: Primary screen for OHS-50 cells (AID 1347103). Also: nearly all actives have a fitted effect of over 40% in size. Also: potency is read from the fitted curve at half-maximal effect. The procedure, abridged: as §3
Test [19] can be described thus: qHTS of pediatric cancer cell lines to identify multiple opportunities for drug repurposing: Primary screen for U-2 OS cells (AID 1347096). Also: nearly all actives have a fitted effect of over 50% in size. Also: potency is read from the fitted curve at half-maximal effect. In short, it runs like this: as §4

Nucleoprotein (Lymphocytic choriomeningitis virus (strain Armstrong)), sequence (P09992 whole entry, looked up): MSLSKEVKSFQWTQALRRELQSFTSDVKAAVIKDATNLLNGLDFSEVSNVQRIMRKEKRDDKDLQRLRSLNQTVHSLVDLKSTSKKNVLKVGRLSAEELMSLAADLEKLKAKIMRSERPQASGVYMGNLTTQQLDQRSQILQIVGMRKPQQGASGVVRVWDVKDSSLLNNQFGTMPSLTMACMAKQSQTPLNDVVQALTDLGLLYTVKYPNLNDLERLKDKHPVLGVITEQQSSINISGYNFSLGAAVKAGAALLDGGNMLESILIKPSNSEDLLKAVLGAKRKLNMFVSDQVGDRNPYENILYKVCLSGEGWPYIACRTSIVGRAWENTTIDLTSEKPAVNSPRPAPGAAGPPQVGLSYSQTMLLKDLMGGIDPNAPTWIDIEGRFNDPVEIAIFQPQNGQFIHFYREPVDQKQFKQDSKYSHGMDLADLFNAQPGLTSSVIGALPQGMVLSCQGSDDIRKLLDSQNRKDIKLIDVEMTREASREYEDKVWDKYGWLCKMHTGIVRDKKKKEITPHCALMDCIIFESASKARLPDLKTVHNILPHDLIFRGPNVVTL

With `Fc1cc(Br)ccc1CBr`, the Potency entry in test [1], in test [2], in test [3], in test [4], in test [5] and in test [6] was “inactive” each time. The Potency result in test [7], in [8], in test [9], in test [10], in test [11] and in test [12] was “inactive” throughout. For the same compound, the Potency result in [13], in test [14], in test [15], in [16], in [17] and in test [18] was “inactive” each time.
Take `C[C@]12CCC(=O)C(O)=C1CC[C@@H]1[C@H]3CCC(=O)[C@@]3(C)CC[C@@H]12`: the Potency entry in test [1], in test [2], in test [3], in test [4], in [5] and in [6] was “inactive” each time. Besides, the Potency result in test [7], in test [8], in [9], in test [10], in test [11] and in test [19] was “inactive” in each case. Moreover, the Potency result in [13], in [15], in test [16] and in test [17] was “inactive” each time.
Regarding `Oc1ccc2c3c1O[C@H]1[C@@H](O)C=C[C@H]4[C@@H](C2)NCC[C@@]341`, the Potency result in test [1], in [2], in [3], in test [4], in test [5] and in test [6] was “inactive” throughout. Besides, the Potency result in [7], in test [8], in test [9], in test [10], in test [11] and in [19] was “inactive” throughout. Further, the Potency result in [12], in [13], in test [14], in test [17] and in [18] was “inactive” in each case.
`CC(C)(C)[C@]1(O)C[C@@H]2OC(=O)C[C@@]23C(=O)O[C@@H]2OC(=O)[C@H](O)C213` (stereo partly drawn): the Potency entry in test [1], in test [2], in [3], in test [4], in test [5] and in test [6] was “inactive” each time. Further, the Potency result in test [7], in test [8], in test [9], in test [10], in test [11] and in [19] was “inactive” in each case. Besides, the Potency entry in test [12], in test [14], in [15], in [16], in [17] and in test [18] was “inactive” in each case.
As for `CC(C)(C)C(O)C(Oc1ccc(Cl)cc1)n1cncn1` (stereo not drawn), the Potency entry in test [1], in test [2], in test [3], in [4], in test [5] and in test [6] was “inactive” each time. Also, the Potency entry in [7], in test [8], in test [10], in [11], in test [19] and in test [14] was “inactive” throughout. The Potency entry in test [15], in [16] and in [17] was “inactive” throughout. Further, the Potency in test [9] is 1 nM (active).
Turning to `c1ccc2c(CN3CCNCC3)cccc2c1`, the Potency result in [1], in [2], in test [3], in [4], in test [5] and in [6] was “inactive” throughout. The Potency result in test [7], in test [8], in test [10], in [11], in test [19] and in test [13] was “inactive” in each case. Besides, the Potency result in test [16] and in test [17] was “inactive” in each case. In test [9], the Potency is 29600 nM (active).
For `COC1=CC(C)=C[C@@H](C)[C@@H](O)[C@@H](C)CC(C)=CC=C[C@H](OC)[C@H]([C@@H](C)[C@@H](O)[C@H](C)[C@@]2(O)C[C@@H](O)[C@H](C)[C@@H](C(C)C)O2)OC1=O`, the Potency is 109 nM (active) in test [1]; 76.9 nM (active) in test [2]; 34.3 nM (active) in test [3]; 48.5 nM (active) in test [4]; 330 nM (active) in test [5]; 2.3 nM (active) in test [6]. Further, the Potency is 1 nM (active) in [7]; 3.7 nM (active) in test [8]; 2.1 nM (active) in [9]; 3.4 nM (active) in test [10]; 1 nM (active) in [11]; 37200 nM (active) in [19]. The Potency was 13.6 nM (active) in [13]; 9.3 nM (active) in [14]; 4.9 nM (active) in [16]; 14800 nM (active) in [17]; 1.4 nM (active) in [18].
Take `CCCCOC(=O)c1ccccc1C(=O)OCc1ccccc1`: the Potency result in test [1], in test [2], in test [3], in test [4], in test [5] and in [6] was “inactive” throughout. The Potency result in [7], in test [8], in test [9], in test [10], in test [11] and in [12] was “inactive” each time. The Potency entry in [13], in test [14], in test [15], in test [16] and in test [17] was “inactive” each time.
Regarding `CCC(=O)O[C@@H]1C=C2CCC3C(CCC4(C)C3CC[C@@H]4OC(=O)CC)C2CC1` (stereo partly drawn), the Potency entry in [1], in [2], in test [3], in [4], in [5] and in test [6] was “inactive” in each case. Besides, the Potency entry in test [7], in test [8], in test [9], in test [10], in test [11] and in test [13] was “inactive” each time. Also, the Potency result in test [14], in test [15], in test [16], in test [17] and in [18] was “inactive” each time.
Take `O=C(O)COc1ccccc1`: the Potency result in [1], in [2], in test [3], in test [4], in [5] and in test [6] was “inactive” throughout. Moreover, the Potency entry in test [7], in test [8], in [9], in [10], in [11] and in test [19] was “inactive” each time. For the same compound, the Potency entry in test [12], in test [13], in [14], in test [15], in test [16] and in test [17] was “inactive” in each case. For the same compound, the Potency entry in test [18] is “inactive”.
`Cc1cc(O)ccc1Cl`: the Potency result in test [1], in [2], in [3], in test [4], in test [5] and in test [6] was “inactive” in each case. Further, the Potency entry in test [7], in test [8], in test [9], in [10], in test [11] and in [19] was “inactive” throughout. Also, the Potency entry in test [12], in test [13], in test [14], in test [15], in test [16] and in test [17] was “inactive” throughout. Also, in test [18], the Potency entry was “inactive”.
Consider `O=[N+]([O-])c1ccc([As](=O)(O)O)cc1`, for which the Potency entry in test [1], in [2], in test [3], in test [4], in test [5] and in [6] was “inactive” in each case. The Potency result in [7], in test [8], in [9], in test [10], in [11] and in test [19] was “inactive” in each case. Besides, the Potency result in test [13], in test [14], in test [15], in test [16], in test [17] and in test [18] was “inactive” in each case.
For the compound `CCOP(=O)(NC(C)C)Oc1ccc(SC)c(C)c1` (stereo not drawn), the Potency result in [1], in [2], in test [3], in test [4], in [5] and in test [6] was “inactive” in each case. The Potency entry in [7], in test [8], in test [9], in [10], in test [11] and in test [12] was “inactive” each time. Moreover, the Potency result in test [13], in test [14], in test [15] and in test [17] was “inactive” each time.

Values taken from PubChem BioAssay (NCATS).
